{"source": "the supplement of paper PMC6555819", "data": [{"system": "VDR:RXRa (NR concentration 270 nM, RXRa partner concentration 90 nM)", "assay": "PBM binding z-score (relative to random genomic background probes); higher = stronger binding; sequences stand for … in GC…GCGATTGACAGCGTAGAATGAAGG", "method": "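Protein-binding microarray (Agilent 4x180K custom design, double-stranded 60-nt probes: 5' GC cap, 34-nt variable region, 24-nt constant primer region; full probe sequence given). Purified or IVT nuclear receptor:RXRα heterodimers (3:1 NR:RXRα, mostly 270:90 nM) or homodimers were incubated for 1 h in PBS with 2% milk and no ligand, then detected with Alexa488 antibodies. Fluorescence from o1-orientation probes (~5 replicates averaged) was converted to z-scores against 500 random hg19 background probes. Variable regions are seed direct-repeat (DR0–DR5) sites, all their single-nucleotide variants and half-site ablations.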", "values": [{"sequence": "CCTGCTAGGGCAATGGTCAGCTAAAGCAGCTCGC", "PBM binding z-score": -0.874}, {"sequence": "ACTAACGGGTCAACGAGGTTATAGCACGCGTATA", "PBM binding z-score": 7.41}, {"sequence": "ATCTCTAGGTAACAAGTTCAGTGCAAGAGAGGAC", "PBM binding z-score": 1.79}, {"sequence": "CGAACTAGGTCAGAACAGGACAGTCAAGGATGAT", "PBM binding z-score": 0.754}, {"sequence": "CGTCCAAGGTGAGCAGGTCAGTGAAAGCGACGTG", "PBM binding z-score": 0.0617}, {"sequence": "AGAACGAGGGCCATGAGTTGATAGCACGGGTGGC", "PBM binding z-score": 0.196}, {"sequence": "TATACAGGGTCAAAGGCCCGAGTACGAATGTCGA", "PBM binding z-score": 4.53}, {"sequence": "CCTACTGGGCCATCAGGTCATGGATATCAACGTT", "PBM binding z-score": 1.54}, {"sequence": "CTACCAAGGTGAACCAGGTCGTTGATTACTATTC", "PBM binding z-score": 4.93}, {"sequence": "CGTCCAAGGTCCGAGAGGTCAGTGAATGCCGAGT", "PBM binding z-score": 3.27}, {"sequence": "GCGACTGGGGCAAAGCAGGTTACCGTAAGGTTGG", "PBM binding z-score": -0.0193}, {"sequence": "GCTAATAGTTGAAAGGGCAACCGAATGATTCTCG", "PBM binding z-score": 0.767}, {"sequence": "TTACCAAAGTGAGCTGAGGTCGTTGATCCAACTC", "PBM binding z-score": 1.84}, {"sequence": "ATCTCTAGGTAAGTCTCAGTTCAGTGAAGAACGC", "PBM binding z-score": 0.65}, {"sequence": "CGAACTAGGTCAGAACAGAACAGTGAAGGATGAT", "PBM binding z-score": -0.0419}, {"sequence": "TCTAGTTTGTCAAAGGTCACACACTCGAAATGCG", "PBM binding z-score": 5.12}, {"sequence": "ATCGAAAGGTCGAGGTGAGTAGAGAGAAAGGGAA", "PBM binding z-score": 2.27}, {"sequence": "GGAACGAGGGCACTCGAGTTGATAGCATGGCGAT", "PBM binding z-score": 2.64}, {"sequence": "CCGACTGGGGCAACGTTACCATAACGCACAGCCA", "PBM binding z-score": -0.557}, {"sequence": "CAGACTGGGGCAAGGTTACCATAACGCACAGCCA", "PBM binding z-score": 0.28}, {"sequence": "TGTCAAAGTTCAAAGGTAACGTGAGTATCCACAC", "PBM binding z-score": 5.2}, {"sequence": "CCTAGCAGGCCAGGGTCACTCACGCATTTCGCTT", "PBM binding z-score": 2.3}, {"sequence": "GCTTGTAGATCAAGGTTAAGAGAGACTAAGCTAA", "PBM binding z-score": -0.00778}, {"sequence": "TCTTGTATATCAACAGGAGGTTAAGAAAGATCGA", "PBM binding z-score": 1.28}, {"sequence": "CGTCAAAGTTCAAGGTAACGTCACAGAAAGCAGC", "PBM binding z-score": 3.96}, {"sequence": "CGTCCAAGTTCAAGGTCAGTGAAAGAGACTCGAA", "PBM binding z-score": 3.88}, {"sequence": "ACAACGAGGGCACGCTGAGTTGATAGCAGAGTAG", "PBM binding z-score": 2.01}, {"sequence": "AGAGACAGGTGAGTGAAGGTAACTCAGCTGGACG", "PBM binding z-score": -0.141}, {"sequence": "CAAACTAGGGCACCGGAAGGTCAAAGTCCGCATG", "PBM binding z-score": 3.69}, {"sequence": "ACAAACAGGTGATGAAGGTAACTCAGGCTATCAT", "PBM binding z-score": 0.56}, {"sequence": "TCTATTAGTTGGTTAGGGCAACCGAAACAGCGGA", "PBM binding z-score": 0.428}, {"sequence": "CCTGCTAGGTCATGGTGAGCTAATCTACAGTATG", "PBM binding z-score": 1.37}, {"sequence": "CCAGACAGGTGAGAAGGTAGCTCAGCCTCGATTA", "PBM binding z-score": -0.387}, {"sequence": "TCATATAGGAAATACAGGTGAAAGTCGGCATCTA", "PBM binding z-score": 1.02}, {"sequence": "TCTTGTACATCAGCAGGTTAAGAAAGCTGGCCAA", "PBM binding z-score": 0.622}, {"sequence": "CATACAGGGTCAGTTAGGCCAGAGTAGGGACGGC", "PBM binding z-score": 3.05}, {"sequence": "TGATATAGGTAATACAGGTGAAAGTCGGCATCTA", "PBM binding z-score": 0.523}, {"sequence": "TCTTGTGGATCAAAGGTTAAGAAAGCCGAAGCCT", "PBM binding z-score": 1.54}, {"sequence": "CCTACTGGGCCATTCAGAGGTCATTAATCATATG", "PBM binding z-score": 3.64}, {"sequence": "AGAATGAGGTTATACGGAGATCAGGGAAGAAAGT", "PBM binding z-score": 1.56}]}]}
